The list is not random: actives were taken first. Their share in the collection is about 9.4%.
ELG1 DNA repair: qHTS screen for small molecules that inhibit ELG1-dependent DNA repair in human embryonic kidney (HEK293T) cells expressing luciferase-tagged ELG1. Potency, µM (doses to about 46.1 µM), for inactives: at the highest dose activity change, negative = inhibition, hits mostly inhibitors. HEK293T ELG1-luciferase reporter, luminescence, 16 h; DNA damage induced by 5-fluorouridine. actives 2.3% (n = 330,000). AID 504467, 2011; note: % is set by controls: 0 for no effect and ±100 for the full control effect; nearly all actives have a fitted effect of over 55% in size
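Overnight (16 hr) co-exposure of 2,000 cells/well to 5-fluorouridine and compound at 37 °C preceded detection. Luciferase was quantified via ONE-Glo luminescence; loss of signal denotes inhibition.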
Rab9 promoter act: qHTS Assay for Rab9 Promoter Activators; Huh7 Rab9 promoter-luciferase reporter, luminescence, 24 h; Potency, µM (doses to about 9.22 µM), for the others: at the highest dose activation, negative = inhibition, most hits filed as activators; actives 2.8% (n = 320,000); note: % of control where 0% means no effect; nearly all actives have a fitted effect of over 60% in size
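Rab9 promoter-driven luciferase in stably transfected Huh7 cells; 1500 cells/well rested 2 h, exposed to compound in DMSO for 24 h at 37 °C, 5% CO2. Luminescence read 10 min after adding luciferase reagent at ambient temperature.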
SMN2 splice enh: qHTS Assay for Enhancers of SMN2 Splice Variant Expression. HEK293 SMN2-luciferase splicing reporter, luminescence, 30-36 h. Potency, µM (series often up to 46.1 µM), for the others: top-dose activity change, positive = activation, most hits filed as activators. actives 2.8% (n = 210,000). AID 1458, 2008; note: % of control where 0% means no effect; nearly all actives have a fitted effect of over 55% in size
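qHTS luciferase splicing reporter: luminescence rises when SMN2 exon 7 is included in transfected HEK293 cells. Compound exposure lasted 30-36 h at 37C, with 4.5 mM final sodium butyrate as control, followed by a ONE-Glo read.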
ELG1 genotox: qHTS screen for small molecules that induce genotoxicity in human embryonic kidney (HEK293T) cells expressing luciferase-tagged ELG1; HEK293T ELG1-luciferase reporter, luminescence, 16 h; Potency, µM (titrated, usually from 46 µM), without a hit: at the top dose activity change, positive = activation, actives largely listed as activators; actives 1.3% (n = 330,000); AID 504466, 2011; note: % of control where 0% means no effect; nearly all actives have a fitted effect of over 60% in size
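Genotoxic stress is detected as increased luminescence from luciferase-tagged ELG1 in HEK293T cells, measured with ONE-Glo after a 16 hr treatment at 37 °C.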
FLuc counter: qHTS profiling assay for firefly luciferase inhibitor/activator using purifed enzyme and Km concentrations of substrates (counterscreen for miR-21 project) | Luciferin 4-monooxygenase (Photinus pyralis), P08659 | purified FLuc, Km substrates, luminescence inhibition | AID 588342, 2011 | Potency, µM (titrated, usually from 57.5 µM), inactives show top-dose activity change, negative = inhibition, actives largely listed as inhibitors | actives 6.9% (n = 360,000);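 note: plate controls were vehicle for no effect and reference inhibitor for full effect; nearly all actives have a fitted effect of over 55% in size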
Target sequence (P08659 whole entry, looked up): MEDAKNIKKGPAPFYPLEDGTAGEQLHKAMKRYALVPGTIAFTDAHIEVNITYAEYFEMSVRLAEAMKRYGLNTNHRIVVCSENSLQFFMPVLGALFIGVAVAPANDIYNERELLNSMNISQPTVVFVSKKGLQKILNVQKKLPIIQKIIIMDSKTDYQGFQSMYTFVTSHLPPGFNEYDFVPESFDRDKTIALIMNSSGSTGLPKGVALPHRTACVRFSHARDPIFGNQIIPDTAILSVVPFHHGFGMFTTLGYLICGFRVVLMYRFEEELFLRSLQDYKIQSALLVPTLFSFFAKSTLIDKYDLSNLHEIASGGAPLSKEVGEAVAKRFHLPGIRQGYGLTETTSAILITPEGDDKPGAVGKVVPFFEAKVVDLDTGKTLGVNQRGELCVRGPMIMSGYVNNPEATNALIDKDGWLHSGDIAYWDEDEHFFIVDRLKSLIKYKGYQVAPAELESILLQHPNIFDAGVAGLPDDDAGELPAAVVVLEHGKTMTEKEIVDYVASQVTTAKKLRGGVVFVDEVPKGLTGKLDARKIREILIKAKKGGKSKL
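Purified P. pyralis luciferase (10nM final) with 10uM D-luciferin and 10uM ATP (Km levels) in 50mM Tris acetate pH 7.5, 10mM Mg acetate, 0.01% Tween-20, 0.05% BSA; qHTS 6-point titration, ~60 µM downward; luminescence read.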
NPC1 promoter act: qHTS Assay for NPC1 Promoter Activators; Huh7 NPC1 promoter luciferase reporter, 24 h; Potency, µM (series often up to 9.22 µM), for inactives: at the top dose activation, actives largely listed as activators; actives 2.4% (n = 320,000); AID 485313, 2010; note: % of control where 0% means no effect; nearly all actives have a fitted effect of over 60% in size
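Compounds in DMSO were transferred onto Huh7 NPC1-luciferase reporter cells pre-incubated 2 h; after 24 h at 37 °C, Amplite reagent was dispensed and luminescence recorded 10 min later.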
* hit, by the source's call; u = inconclusive; x = no result given; [ ] = dose if it differs, or a comment. Calls come from the whole dose curve; as a rule, active = well fitted curve in the direction sought with a large enough effect; inconclusive = small, poorly fitted or top-dose-only effect, or another doubt; inactive = no such curve, though single readings can be large; an effect the other way counts as inactive or inconclusive. Potency is the fitted concentration of half-maximal effect.

SMILES | ELG1 DNA repair | Rab9 promoter act | SMN2 splice enh | ELG1 genotox | FLuc counter | NPC1 promoter act
COc1ccc(C(=O)N/N=C/c2cc3ccccc3[nH]c2=S)cc1 | u | 9.0% | -17.4% | 0.4% | u | 3.6%
Cc1ccc(NC(=O)Cn2nc(C)c3nn(-c4ccc(Cl)cc4)c(C)c3c2=O)cc1F | x | x | x | x | -3.2% | x
O=C(Nc1cc2c3c(c1)CC(=O)N3CCC2)c1c(F)cccc1F | u | 3.1% | x | u | -8.0% | -3.0%
C[C@@H]1CCCN(CP(=O)(c2ccccc2)c2ccccc2)C1 | x | x | -13.8%[9.22 µM] | x | x | x
COc1ccc(C(=O)NNC(=S)NC(=O)c2cc(-c3ccccc3)nc3ccccc23)cc1 | -4.1% | 2.7% | -14.1% | -4.9% | 12µM* | -1.5%
O=C(CSc1nnc(NC(=O)c2ccco2)s1)Nc1ccccc1Br | -1.1% | -0.6% | x | 5.3% | -13.2% | 3.3%
O=C(N/N=C/c1ccccc1)c1c(O)c2ccccc2[nH]c1=O | u | 1.41µM* | 3.55µM* | 13.5% | u | 1.78µM*
CC(=O)N(O)[C@@H]1c2cc(C#N)ccc2OC(C)(C)[C@H]1O | x | x | -5.5% | x | x | x
Cn1cc(S(=O)(=O)N2CCOCC2)cc1C(=O)Nc1ccc(Cl)c(C(F)(F)F)c1 | x | x | x | x | 4.5% | x
CCC1CCCCN1S(=O)(=O)c1cc2c(cc1C)NC(=O)CO2 (centres undefined) | x | x | x | x | -8.9% | x
COc1ccc(-n2c(C)cc(/C=C3/SC(=O)N(CC(=O)N4CCOCC4)C3=O)c2C)cc1 | u | 23.5% | 4.2% | 2.8% | 1.69µM* | 14.3%
CCC(=O)NC1=C(Cl)C(=O)C(NC(=O)CC)=C(Cl)C1=O | -9.0% | -3.7% | x | 0.8% | 5.36µM* | 2.9%
Nc1ccc(S(=O)(=O)NC2(C(F)(F)F)NC(=O)N(c3cccc(Cl)c3)C2=O)cc1 (centres undefined) | x | x | -27.4% | x | -3.7% | x
COc1ccc(CCNc2oc(COc3ccccc3F)nc2C#N)cc1OC | 23.1µM* | 2.6% | -20.2% | -24.8% | -3.2% | -2.2%
COc1ccc(-c2ccc(SCC(=O)c3cccs3)nn2)cc1OC | 5.6% | -9.3% | u | 4.1% | 19µM* | -0.7%
CCN(CC)CCCNC(=O)CSc1nc(-c2ccc(OC)cc2)cc(C(F)(F)F)n1 | x | x | x | x | -4.6% | x
c1ccc2nc(-c3ccc(-n4ccnc4)cc3)ccc2c1 | u | 0.631µM* | x | 2.59µM* | 3.38µM* | 1µM*
CCOc1ccc(S(=O)(=O)N2Cc3ccccc3CC2C(=O)Nc2ccc(NC(C)=O)cc2)cc1 (centres undefined) | x | x | -13.6% | x | -11.3% | x
CN(c1ccccc1)S(=O)(=O)c1cccc(NC(=O)c2ccncc2)c1 | u | -13.7% | x | -8.1% | 2.2% | -5.1%
O=C(N/N=C/c1ccsc1)c1c[nH]c2ccccc12 | u | 2.82µM* | x | 16.4µM* | 10.7µM* | 3.55µM*
CC(=O)Nc1ccc(-c2nc3cc(Cl)ccc3o2)cc1 | u | 0.794µM* | x | 2.06µM* | 1.35µM* | 0.501µM*
Cc1ccc(C(=O)OCn2ncc(Cl)c(Cl)c2=O)cc1 | 7.31µM* | -47.2% | x | -8.3% | -4.5% | -35.9%
Cc1cc(NCCCN2CCOCC2)n2ncc(-c3ccc(Cl)cc3)c2n1 | u | u | 24.3% | u | 16.9µM* | u
CC(=O)c1ccc2c(c1)OCCOCCOCCOCCOCCO2 | 0.0% | -2.3% | x | -2.2% | -4.1% | -6.9%
CCn1cc(C(=O)OCc2ccccc2)c(=O)c2ccc(C)nc21 | -23.6% | -1.0% | 13.3% | -5.1% | 6.4% | -4.0%
SMILES | ELG1 DNA repair | Rab9 promoter act | SMN2 splice enh | ELG1 genotox | FLuc counter | NPC1 promoter act
COc1cccc2c1CCc1c-2nc2ccccc2c1C(=O)O | u | u | x | u | 0.953µM* | u
Cc1nc(-c2cccc(NC(=O)c3ccco3)c2)cs1 | 18.6% | 10.7% | x | 9.1% | u | 0.4%
CCOC(=O)c1c(-c2ccc(C)cc2)csc1NC(=O)c1ccc(C(C)(C)C)cc1 | x | x | -0.6% | x | -12.9% | x
Cc1ccc(-c2noc(CNC(=O)COc3cc(C)c(Br)c(C)c3)n2)cc1 | x | x | 15.0% | x | 2.9% | x
CCC[C@H]1C[C@H](C(=O)N[C@@H]([C@H]2O[C@@H](SC)[C@@H](O)[C@@H](O)[C@@H]2O)[C@H](C)Cl)N(C)C1 | x | x | 18.1%[20.6 µM] | x | x | x
Cc1ccc(-n2ncc3c(SCc4ccccn4)ncnc32)c(C)c1 | u | u | 1.78µM* | 0.1% | u | 1.2%
O=[N+]([O-])c1ccc(N/N=C\c2cccn2-c2ccccc2)nc1 | 0.8% | -4.0% | -53.6% | -5.5% | -2.4% | -4.6%
CCCc1cc(-c2[nH]ncc2-c2ccc3c(c2)OCCCO3)c(O)cc1O | 20.6µM* | 0.2% | -42.9% | 1.9% | 0.1% | u
O=C(NCCNS(=O)(=O)c1ccccc1Cl)c1cc(OCC(F)(F)F)ccc1OCC(F)(F)F | 14.6µM* | -1.7% | -9.0% | -11.3% | 2.2% | 0.3%
Cc1cc(C)nc(N/N=C/c2ccc(N3CCOCC3)cc2)n1 | -0.5% | -17.9% | 20.5% | -10.1% | 1.0% | -6.8%
Cn1c(=O)c2c(SCC(=O)NCc3ccco3)nc(-c3ccccc3)nc2n(C)c1=O | x | x | x | x | -1.9% | x
CC(C)(C)c1ccc(/C=C2\SC(=O)N(CCNC(=O)c3cccc(S(=O)(=O)N4CCOCC4)c3)C2=O)cc1 | u | 0.891µM* | -53.1% | u | 0.536µM* | 0.708µM*
CN1CCN(c2ccc(NC(=O)CSc3ccccc3)cc2F)CC1 | u | 1.41µM* | 11.2µM* | 2.06µM* | 10.7µM* | 1.78µM*
COCCNC(=O)c1cc2oc3ccccc3c2n1C | u | 3.16µM* | x | u | 9.53µM* | 25.8%
CC1CN(CC(=O)Nc2cc(S(=O)(=O)N3CCCC3)ccc2Cl)CC(C)O1 (centres undefined) | u | -3.9% | -11.6% | -4.3% | -0.3% | -3.3%
CCN(CC)S(=O)(=O)c1ccc2[nH]c(=O)cc(C(=O)Nc3ccc(C)c(S(=O)(=O)N(CC)CC)c3)c2c1 | 18.4µM* | 0.4% | -3.6% | -5.5% | -1.6% | -1.5%
Cc1nc2ccc(NC(=O)c3ccc(S(=O)(=O)N(C)C)cc3)cc2s1 | -13.5% | 2.3% | -7.9% | -0.1% | -6.3% | -2.9%

High-throughput results (PubChem BioAssay)
